# Hits are enriched below; roughly 2.6% of the tested compounds scored in any of these assays.
# TRPV1 PAM = enhances activation of the human vanilloid receptor TRPV1; Q8NER1; TRPV1-expressing cells, Fluo-8 calcium influx, capsaicin EC20 potentiation; potentiation, % at 8.33 µM; actives 0.02% (n = 320,000); in the data active = potentiation above about 80%; inconclusive = between about 30% and that limit; note: 0% is about no effect
#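 Cells expressing TRPV1 were dye-loaded with Fluo-8 and read kinetically: 10 s baseline, 3 min after compound (agonist portion), then 2 min after EC20 capsaicin (allosteric enhancer portion). Calcium-bound dye fluorescence at 480/520 nm.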
# ClpP mod = qHTS Assay for Activators of ClpP | ATP-dependent Clp protease proteolytic subunit (Bacillus subtilis (strain 168)), P80244 | purified B. subtilis ClpP, FRET peptide cleavage, 20 min | Potency, µM (highest dose often 57.5 µM), for inactives: top-dose activity change, negative = active | actives 1.9% (n = 340,000); active = well fitted falling curve with a large enough effect; inconclusive = small, poorly fitted or top-dose-only effect; inactive = no such curve, though single readings can be large or run the other way; note: potency is the fitted concentration of half-maximal effect; the source files actives as falling curves though it sought activators and does not explain the sign; nearly all actives have a fitted effect of over 65% in size
# Target sequence (P80244 whole entry, looked up): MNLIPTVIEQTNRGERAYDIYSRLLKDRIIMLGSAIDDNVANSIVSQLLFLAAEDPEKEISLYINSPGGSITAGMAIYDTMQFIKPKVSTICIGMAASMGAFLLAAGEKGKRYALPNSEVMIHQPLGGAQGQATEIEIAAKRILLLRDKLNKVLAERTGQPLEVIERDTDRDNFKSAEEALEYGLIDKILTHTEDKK
#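 FRET quenching reversal measured ClpP activation: 10 microg/mL B. subtilis ClpP at pH 8 with the FRET-FV decapeptide, read at 430 nm after 320 nm excitation. The 20-min minus 0-min signal was scaled between DMSO/no-enzyme wells and ADEP (5.8 microM final).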
# p53 reactivator = mutant p53 re-activation in reporter cells. H1299 p53-A138V BP100-luciferase reporter, luminescence, 24 h. Potency, µM (highest dose often 92.2 µM), without a hit: at the top dose activity change, positive = activation, hits mostly activators. actives 0.063% (n = 320,000); active = well fitted activation curve with a large enough effect; inconclusive = small, poorly fitted or top-dose-only effect; inactive = no such curve, though single readings can be large or run the other way; note: potency is the fitted concentration of half-maximal effect; % of control where 0% means no effect; nearly all actives have a fitted effect of over 45% in size
#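 H1299 (p53-null), stable ts p53-A138V + BP100-Luc; 1000 cells/well, Opti-MEM/10% FBS; cpd 4 pt, 1:5; 24 h, 37 deg C, 5% CO2; detection reagent 10 min RT; luminescence.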
# KCNH2 WT inh = blocks the wildtype human KCNH2 potassium channel; actives 0.37% (n = 340,000); Q12809; U2OS, BacMam KCNH2, thallium flux FluxOr; active compounds read low; activity change, % at 1.84 µM; AID 720551;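 active = maximum activity change below -70%; inconclusive = maximum activity change between -70% and -50%; inactive = maximum activity change above -50%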; note: % is set by controls: 0 for no effect and ±100 for the full control effect
#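 U2OS cells were transduced with wild-type KCNH2 virus (2.03 x 10^8 / mL) for 4 h at room temperature, then cultured overnight at 37 C. Thallium flux was read with FluxOr dye. Rate constants were normalized to DMSO controls.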
# KCNH2 3.1 block = inhibitors of human KCNH2 3.1 potassium channel isoform; activity change, % (tested at about 1.8 µM); U2OS KCNH2 3.1, thallium flux FluxOr; active compounds read low; actives 0.95% (n = 340,000);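 active = maximum activity change below -70%; inconclusive = maximum activity change from -70% to -50%; inactive = maximum activity change above -50%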;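 note: thallium influx rate constant from kinetic fluorescence after stimulation buffer; % is set by controls: 0 for no effect and ±100 for the full control effect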
#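 Steps: virus added to U2OS suspension (4 h, RT, dark); medium with 10% FBS added, cells plated, 37 C overnight; FluxOr/Red40 loading buffer 45 min RT; stimulation buffer, 2 min kinetic read; rate constant normalized.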
# TRPV1 ag = agonists of human vanilloid receptor 1 (TRPV1) | Q8NER1 | TRPV1-expressing cells, Fluo-8 calcium influx, agonist mode | activation, % at 8.33 µM | actives 0.19% (n = 320,000); in the data active = activation above about 80%; inconclusive = between about 30% and that limit; note: 0% is about no effect
#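 Fluo-8 calcium influx in TRPV1-expressing cells, kinetic read (ex 480/em 520 nm). Compound added and read 3 min for agonist activity, followed by capsaicin at EC20 final and 2 min further read for enhancement.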
# * marks the source's active call; other numbers are inactive results; ? = inconclusive; nt = not tested or not shown.
SMILES,TRPV1 PAM,ClpP mod,p53 reactivator,KCNH2 WT inh,KCNH2 3.1 block,TRPV1 ag
O=C(C[n+]1c(Cl)cc(Cl)c2ccccc21)c1ccccc1,nt,-1%,nt,nt,nt,nt
Cc1cn2c(-c3cccnc3)nnc2s1,8,-2%,1%,5,-76*,-3
N#Cc1ccccc1S(=O)(=O)N1CCN(C(=O)C2CC(=O)N(c3ccc4c(c3)OCCO4)C2)CC1 (stereo not drawn),nt,-1%,-1%,-10,-75*,nt
COCCN1C(=O)C(=O)/C(=C(/O)c2ccc3c(c2)OCCO3)C1c1ccc(C(=O)OC)cc1 (stereo not drawn),3,-11%,3%,0,12,-2
CCCCCCNc1cc2n(c(=O)n1)CCc1cc(OC)c(OC)cc1-2,2,16µM*,-2%,-9,2,1
COc1cc(-c2nnc(SCCOc3cc(C)cc(C)c3)o2)cc(OC)c1OC,nt,-4%,nt,nt,nt,nt
Cn1cc(/C=C/c2ccnc3ccccc23)c2ccccc21,nt,-1%,nt,nt,nt,nt
CC(=O)Nc1ccc(-c2cc(C(=O)O)c3ccccc3n2)cc1,-21,4%,-2%,-24,11,2
Cc1ccc(C)c(NC(=S)NC(NC(=O)Cc2ccccc2)C(Cl)(Cl)Cl)c1 (stereo not drawn),?,-2%,-11%,-14,1,-4
CCCCOc1cccc(C(=O)Nc2cccc(-c3nc4ncccc4o3)c2C)c1,nt,9%,nt,nt,nt,nt
Cc1ccc(CN2C(=O)CCC2(C)c2nnnn2-c2ccc3c(c2)OCCO3)cc1 (stereo not drawn),nt,1%,nt,nt,nt,nt
COCCCN1CCN(C2Cc3ccccc3Sc3ccc(Cl)cc32)CC1 (stereo not drawn),-10,4%,-6%,?,-86*,7
COC(=O)c1ccc(C(=O)OC)c(NC(=O)CN(c2ccc3c(c2)OCO3)S(C)(=O)=O)c1,2,2%,1%,-9,-132*,0
CCOC(=O)c1c(C)nc2ncccn12,4,?,nt,-7,14,-2
Cc1ccccc1NC(=O)c1ccc2c(c1)c(C)c(C)n2Cc1ccccc1,nt,-11%,nt,nt,nt,nt
CCc1ccc(NC(=O)CSc2nc3ccccc3c(=O)n2CCCN2CCC(C)CC2)cc1,13,-5%,13%,-135*,-97*,13
COC(=O)CNC(=O)C1CCN(c2nc(C)cc(C)n2)CC1,-4,32µM*,-11%,-9,6,4
O=C(Cn1nc(-c2ccc(Cl)cc2)ccc1=O)NCCCN1CCN(Cc2ccccc2)CC1,11,32µM*,9%,52,-25,-2
CCCCNC(=O)Nc1nnc(-c2ccc(OCC)cc2)o1,2,25µM*,-7%,-4,0,1
CN1CCC(=O)N([C@H](CC#N)c2ccccc2)CC1,13,-24%,nt,5,10,1
CCOC(=O)C1CCN(C(=O)COC(=O)c2nn(C)c(=O)c3ccccc23)CC1,7,-4%,4%,-11,-7,0
Cc1nn2c(N3CCN(c4ccccn4)CC3)cc(C(C)C)nc2c1-c1ccccc1,9,28µM*,4%,-1,9,28
COc1ccc(NC(=O)c2sc3nc(C)nc(N4CCN(c5ccccn5)CC4)c3c2C)cc1Cl,0,?,-9%,-78*,-114*,4
CC(=O)N1CCc2c(sc3c2c(=O)n(CCc2ccccc2)c(=O)n3CC(=O)Nc2ccccc2F)C1,nt,-6%,nt,nt,nt,nt
COc1ccccc1CNC(=O)CCC(=O)Nc1nnc(C)s1,2,0%,-7%,-298*,-4,0
SMILES,TRPV1 PAM,ClpP mod,p53 reactivator,KCNH2 WT inh,KCNH2 3.1 block,TRPV1 ag
O=C(O)c1ccc(N(c2ccccc2)c2ccccc2)cc1,7,16µM*,-10%,0,3,2
CNc1oc(-c2cccc3ccccc23)nc1C#N,-9,16µM*,14%,0,10,17
COc1ccc(Cc2nc(C(=O)Nc3ccccc3)cs2)cc1,-9,32µM*,29%,-17,0,?
O=[N+]([O-])c1ccc(-c2cc3ccccc3[nH]2)cc1,nt,1%,nt,nt,nt,nt
CC1C/C(=C/c2cccn2C)C(=O)/C(=C/c2cccn2C)C1 (stereo not drawn),-3,0%,3%,10,0,100*
COC(=O)c1cccc(OCCCN2CCC(C(O)(c3ccccc3)c3ccccc3)CC2)c1,nt,-2%,nt,nt,nt,nt
COc1ccc(CNC(=O)COC(=O)/C=C/c2cccc(Br)c2)cc1OC,?,nt,-2%,-9,6,87*
Cc1cccc(Nc2c(-c3cccs3)nc3nc(C)cc(C)n23)c1,nt,-1%,nt,nt,nt,nt
Cc1ccc(N2CCN(S(=O)(=O)c3cccc4ccccc34)CC2)cc1Cl,nt,-12%,nt,nt,nt,nt
O=C(CN1CCOCC1)Nc1c2c(nc3ccccc13)N(Cc1ccccc1)CC2,5,22µM*,-6%,5,-22,12
Cc1oc(-c2cccc(Br)c2)nc1CN1CCC(C(=O)NCc2ccccc2)CC1,nt,-3%,nt,nt,nt,nt
COc1ccc(CC(=O)Nc2ccc(-c3cn4ccccc4n3)cc2)cc1,?,28µM*,17%,1,-31,-2
COc1ccc(C(=O)NC(=S)NNC(=O)c2ccccc2C)cc1,nt,1%,nt,-2,-8,nt
COc1ccc2c(c1)OC(c1ccccc1)(C(F)(F)F)NC2=O (stereo not drawn),10,0%,-13%,-3,-6,-1
Cc1ccc(N2C(=O)CS(=O)(=O)C23C(=O)N(Cc2ccc(Cl)cc2)c2ccccc23)cc1C (stereo not drawn),nt,2%,nt,nt,nt,nt
CN(C)CCCC1(O)c2ccccc2C=Cc2ccccc21,-3,28µM*,-11%,3,-11,3
O=C(Nc1ccc(Cl)c(C(F)(F)F)c1)C1CCCN(S(=O)(=O)c2cccc3cccnc23)C1 (stereo not drawn),nt,-1%,nt,nt,nt,nt
CC(=O)ON(C(C)=O)c1ccc(/C=C2\C=Cc3ccccc32)cc1,nt,-1%,nt,nt,nt,nt
CN(c1ccccc1)c1ncnc2c1cnn2C,nt,2%,nt,nt,nt,nt
c1ccc(-c2ccc(-c3nc(-c4cccnc4)no3)cc2)cc1,17,14µM*,36%,-1,3,2
O=C(NCc1ccncc1)C1Cc2c(-c3ccccc3Oc3ccccc3)ccnc2O1 (stereo not drawn),nt,-5%,nt,nt,nt,nt
COc1cccc(C(=O)NCC(c2ccc(N(C)C)cc2)N2CCc3ccccc32)c1OC (stereo not drawn),nt,-26%,nt,nt,nt,nt
O=C(N/N=C\c1ccc(O)c([N+](=O)[O-])c1)c1ccccc1-n1cccc1,5,-3%,-2%,-2,7,-8

# Screens: PubChem, National Center for Advancing Translational Sciences (NCATS)
